Test results taken from PubChem BioAssay (EPA / NIEHS).
Records with an inconclusive call do not appear. Activity calls are given as the source filed them. Rule for the calls, unless noted: active = hit-call score of the fitted dose curve at least 0.9, where 1 is the maximum; inactive = score below 0.9.

Tests used:
[1] = target: Hepatocyte nuclear factor 4-alpha (Homo sapiens) (UniProt P41235); experiment: ATG_HNF4a_TRANS: Attagene TRANS-FACTORIAL HepG2 Assay for human Hepatocyte Nuclear Factor 4 alpha (HNF4a) (AID 2282982; active = hit-call score of the fitted dose curve at least 0.9, where 1 is the maximum); settings: HepG2 HNF4a transactivation reporter, mRNA readout
Chain of Hepatocyte nuclear factor 4-alpha (Homo sapiens) (P41235 whole entry, looked up, the tested form may be a part): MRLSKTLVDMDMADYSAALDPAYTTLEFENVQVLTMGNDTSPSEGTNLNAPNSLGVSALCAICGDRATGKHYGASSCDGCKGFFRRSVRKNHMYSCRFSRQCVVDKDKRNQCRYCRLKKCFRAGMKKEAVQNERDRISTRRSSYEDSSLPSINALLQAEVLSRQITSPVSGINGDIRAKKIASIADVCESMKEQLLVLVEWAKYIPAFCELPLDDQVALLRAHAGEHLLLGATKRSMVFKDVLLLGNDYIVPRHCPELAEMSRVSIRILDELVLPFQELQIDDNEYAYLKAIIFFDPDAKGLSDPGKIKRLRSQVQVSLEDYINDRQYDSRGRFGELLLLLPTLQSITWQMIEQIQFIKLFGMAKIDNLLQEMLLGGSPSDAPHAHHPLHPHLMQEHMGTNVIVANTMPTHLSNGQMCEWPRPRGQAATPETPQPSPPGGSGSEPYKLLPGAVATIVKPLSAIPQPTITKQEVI
Summary of the method: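 Cells used were human HepG2, transiently carrying GAL4-UAS reporter units read out against exogenous NR-GAL4 chimeras. Reporter transcript levels after 24 h dosing were quantified by fluorescent RT-PCR and capillary electrophoresis.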

[2] = ATG_M_06_TRANS: Attagene TRANS-FACTORIAL HepG2 Assay for M06 Transcription Factor (Internal Marker) (AID 2282983; active = hit-call score of the fitted dose curve at least 0.9, where 1 is the maximum); settings: HepG2 Attagene TRANS M06 internal marker reporter
Summary of the method: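 After a 24 h chemical treatment of transfected HepG2, RNA underwent DNase I treatment, reverse transcription and reporter-specific PCR; labelled, HpaI-digested products were sized by capillary electrophoresis. Signal increase relative to DMSO defined activity.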

[3] = ATG_M_32_TRANS: Attagene TRANS-FACTORIAL HepG2 Assay for M32 Transcription Factor (Internal Marker) (AID 2282984; active = hit-call score of the fitted dose curve at least 0.9, where 1 is the maximum;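 note: transcript level of a background control reporter unit measured by RT-PCR and capillary electrophoresis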); settings: HepG2 Attagene TRANS M32 internal marker reporter
Summary of the method: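 Human hepatoma HepG2, transient MRTU transfection, 24 h treatment. RNA → RT-PCR → fluorescent primer extension → HpaI digest (2 h, 37 C) → CE. Positive-direction fit vs DMSO.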

[4] = target: Transcriptional activator Myb (Homo sapiens) (UniProt P10242); experiment: ATG_Myb_CIS: Attagene CIS-FACTORIAL HepG2 Assay for human Myeloblastosis (Myb) Proto-Oncogene Transcription Factor (AID 2282986); settings: HepG2 Attagene CIS-FACTORIAL Myb reporter transcription; actives raise or lower the signal
Chain of Transcriptional activator Myb (Homo sapiens) (P10242 whole entry, looked up): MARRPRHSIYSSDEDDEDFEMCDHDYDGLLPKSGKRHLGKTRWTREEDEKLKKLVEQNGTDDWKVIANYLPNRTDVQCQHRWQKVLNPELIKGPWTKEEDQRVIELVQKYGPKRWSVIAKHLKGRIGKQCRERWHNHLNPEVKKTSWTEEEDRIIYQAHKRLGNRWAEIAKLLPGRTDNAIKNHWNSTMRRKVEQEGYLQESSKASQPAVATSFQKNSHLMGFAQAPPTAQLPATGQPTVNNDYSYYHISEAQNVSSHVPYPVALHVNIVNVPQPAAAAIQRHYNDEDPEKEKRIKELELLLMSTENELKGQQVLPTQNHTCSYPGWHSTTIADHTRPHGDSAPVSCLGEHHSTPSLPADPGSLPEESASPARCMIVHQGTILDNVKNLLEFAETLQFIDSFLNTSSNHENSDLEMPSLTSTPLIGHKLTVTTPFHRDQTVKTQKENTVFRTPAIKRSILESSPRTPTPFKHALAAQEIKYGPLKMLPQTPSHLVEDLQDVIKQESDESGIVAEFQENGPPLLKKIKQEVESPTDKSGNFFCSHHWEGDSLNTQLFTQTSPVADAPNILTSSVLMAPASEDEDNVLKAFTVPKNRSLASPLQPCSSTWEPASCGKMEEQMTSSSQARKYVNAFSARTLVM
Summary of the method: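 Using HepG2 liver cells bearing transiently transfected cis-promoter reporter constructs, the assay measures induction or loss of reporter mRNA after 24 hours of dosing. Detection used fluorescently labeled RT-PCR products separated by capillary electrophoresis.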

[5] = target: Nuclear respiratory factor 1 (Homo sapiens) (UniProt Q16656); experiment: ATG_NRF1_CIS: Attagene CIS-FACTORIAL HepG2 Assay for human Nuclear Respiratory Factor 1 (NRF1) Orphan Gene (AID 2282987); settings: HepG2 NRF1 cis-element reporter, Attagene multiplex; actives raise or lower the signal
Chain of Nuclear respiratory factor 1 (Homo sapiens) (Q16656 whole entry, looked up): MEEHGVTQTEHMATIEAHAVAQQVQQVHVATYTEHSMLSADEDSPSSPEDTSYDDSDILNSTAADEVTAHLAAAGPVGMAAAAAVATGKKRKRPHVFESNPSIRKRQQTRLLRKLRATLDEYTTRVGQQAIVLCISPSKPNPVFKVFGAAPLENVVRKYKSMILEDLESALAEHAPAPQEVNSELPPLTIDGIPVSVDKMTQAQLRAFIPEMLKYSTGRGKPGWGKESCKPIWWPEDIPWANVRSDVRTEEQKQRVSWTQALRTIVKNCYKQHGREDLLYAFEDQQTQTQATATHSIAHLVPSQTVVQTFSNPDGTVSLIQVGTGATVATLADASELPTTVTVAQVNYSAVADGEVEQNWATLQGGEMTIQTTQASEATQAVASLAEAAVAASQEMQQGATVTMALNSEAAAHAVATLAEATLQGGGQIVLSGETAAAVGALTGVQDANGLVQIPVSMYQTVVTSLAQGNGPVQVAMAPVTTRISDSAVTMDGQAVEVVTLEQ
Summary of the method: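 Reporter mRNA induction or loss in HepG2 cells after 24 h dosing; cis-regulated reporter constructs report endogenous transcription-factor activity. Quantified by RT-PCR/capillary electrophoresis fluorescence, DMSO-referenced.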

[6] = ATG_NFI_CIS: Attagene CIS-FACTORIAL HepG2 Assay for human Nuclear Factor I (NFI) (AID 2282989); settings: HepG2 cis-regulatory reporter, NFI response element transcription; actives raise or lower the signal
Summary of the method: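 Reporter transcripts were measured by RT-PCR with fluorescent primer extension and capillary electrophoresis 24 h post-treatment. HepG2 cells carried transiently transfected cis-regulated reporter constructs reporting endogenous factor activity; gain or loss fitted against DMSO baseline.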

[7] = target: Oxysterols receptor LXR-beta (Homo sapiens) (UniProt P55055); experiment: ATG_LXRb_TRANS: Attagene TRANS-FACTORIAL HepG2 Assay for human Liver X Receptor beta (LXRb) (AID 2282981; active = hit-call score of the fitted dose curve at least 0.9, where 1 is the maximum); settings: HepG2 Attagene TRANS GAL4-LXRb reporter, mRNA
Chain of Oxysterols receptor LXR-beta (Homo sapiens) (P55055 whole entry, looked up, the tested form may be a part): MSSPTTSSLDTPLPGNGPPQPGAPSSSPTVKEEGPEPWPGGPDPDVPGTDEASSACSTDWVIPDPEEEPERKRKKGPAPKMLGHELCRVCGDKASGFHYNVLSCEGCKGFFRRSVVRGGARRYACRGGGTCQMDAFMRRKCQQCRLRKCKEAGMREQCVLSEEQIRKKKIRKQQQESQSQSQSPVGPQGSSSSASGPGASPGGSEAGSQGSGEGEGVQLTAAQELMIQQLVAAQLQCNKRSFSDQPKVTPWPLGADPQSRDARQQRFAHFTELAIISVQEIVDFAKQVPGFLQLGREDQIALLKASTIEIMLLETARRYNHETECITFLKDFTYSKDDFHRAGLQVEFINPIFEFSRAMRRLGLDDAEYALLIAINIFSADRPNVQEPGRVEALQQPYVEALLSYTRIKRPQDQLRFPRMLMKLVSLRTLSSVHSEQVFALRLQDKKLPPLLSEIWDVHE
Summary of the method: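 In this TRANS format, exogenous chimeric NR-Gal4 protein activity, not endogenous factors, drives reporter expression in transfected human HepG2 cells. Exposure lasted 24 h; reporter mRNA was read by fluorescent capillary electrophoresis.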

[8] = target: Nuclear receptor subfamily 4 group A member 2 (Homo sapiens) (UniProt P43354); experiment: ATG_NURR1_TRANS: Attagene TRANS-FACTORIAL HepG2 Assay for human Nuclear Receptor Related Protein 1 (NURR1) (AID 2282985; active = hit-call score of the fitted dose curve at least 0.9, where 1 is the maximum); settings: HepG2 Attagene TRANS reporter, mRNA readout
Chain of Nuclear receptor subfamily 4 group A member 2 (Homo sapiens) (P43354 whole entry, looked up): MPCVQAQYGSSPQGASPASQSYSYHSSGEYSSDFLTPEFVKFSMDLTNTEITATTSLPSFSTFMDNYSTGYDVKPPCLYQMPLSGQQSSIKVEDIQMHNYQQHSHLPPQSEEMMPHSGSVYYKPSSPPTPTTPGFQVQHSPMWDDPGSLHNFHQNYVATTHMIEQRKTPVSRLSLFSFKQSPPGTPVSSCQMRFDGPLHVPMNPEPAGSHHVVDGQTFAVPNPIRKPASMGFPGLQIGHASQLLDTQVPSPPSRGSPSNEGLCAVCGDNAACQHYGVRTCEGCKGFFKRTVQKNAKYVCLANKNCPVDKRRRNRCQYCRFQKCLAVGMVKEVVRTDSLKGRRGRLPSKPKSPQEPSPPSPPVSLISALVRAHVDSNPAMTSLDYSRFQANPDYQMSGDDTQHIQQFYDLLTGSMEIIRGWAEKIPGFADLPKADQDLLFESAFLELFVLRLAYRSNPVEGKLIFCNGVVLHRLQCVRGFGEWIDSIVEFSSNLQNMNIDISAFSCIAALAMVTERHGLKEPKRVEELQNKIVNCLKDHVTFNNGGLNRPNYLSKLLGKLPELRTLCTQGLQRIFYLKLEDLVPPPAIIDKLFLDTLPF
Summary of the method: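 After 24 h chemical dosing, total RNA from transiently transfected HepG2 cells was reverse-transcribed and reporter cDNA PCR-amplified, FAM-labelled and analysed by capillary electrophoresis. Activity fitted in positive direction, DMSO as negative control.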

Measured: AC50

CCCCN(CCCC)CCCC
inactive: [1] | [2] | [3] | [4] | [5] | [6]

Cc1ccc(C)c(O)c1C
inactive: [1] | [2] | [4] | [5] | [6]

Cc1oc(-c2ccccc2)nc1CCOc1cccc2c1ccn2CCC(=O)O
inactive: [7] | [3] | [4] | [5] | [6]

NCCO
inactive: [7] | [8] | [4] | [5] | [6]

CCCCCCCCCCC
inactive: [1] | [2] | [4] | [5] | [6]

Cc1ccc(N(C)C)cc1
inactive: [1] | [2] | [3] | [4] | [5] | [6]

C=CCc1ccc(O)c(OC)c1
inactive: [4] | [5] | [6]

CCCCCCCCCCCCCCCCCC(=O)O
inactive: [4] | [5] | [6]

O=c1[nH]cc(F)c(=O)[nH]1
inactive: [3] | [8] | [4] | [5] | [6]

CC(=O)C(C)=CC1C(C)=CCCC1(C)C (stereo not drawn)
inactive: [2] | [3] | [4] | [5] | [6]

CC(=O)OC/C=C(\C)CCC=C(C)C
inactive: [3] | [4] | [5] | [6]

Cc1cccc(C)c1O
inactive: [2] | [3] | [8] | [4] | [5] | [6]

CNCc1cc(F)ccc1Oc1ccc(Cl)c(Cl)c1
inactive: [1] | [2] | [4] | [5] | [6]

Cc1ccc2ncccc2c1
inactive: [2] | [4] | [5] | [6]

Cc1ccc(C)c(C)c1
inactive: [4] | [5] | [6]

CCCCCCC(=O)OCC
inactive: [1] | [2] | [3] | [4] | [5] | [6]

O=C(N[C@@H](Cc1ccccc1)[C@@H](O)C(=O)N1C[C@@H](O)[C@@H](O)C1)c1cc2cc(Cl)ccc2[nH]1
inactive: [2] | [3] | [4] | [5] | [6]

CCCCOC(=O)CCCCCCCCC(=O)OCCCC
inactive: [1] | [4] | [5] | [6]

Cc1cccc(Nc2cc(Cl)nc(SCC(=O)O)n2)c1C
inactive: [2] | [4] | [5] | [6]

CCCCCCCCCCO
inactive: [1] | [2] | [4] | [5] | [6]

Cc1cccc([N+](=O)[O-])c1C
inactive: [2] | [3] | [4] | [5] | [6]

Clc1cc(Cl)c(Cl)cc1Cl
inactive: [1] | [2] | [8] | [4] | [5] | [6]

C[C@]12C=CC(=O)C=C1CC[C@@H]1[C@@H]2C(=O)C[C@@]2(C)[C@H]1CC[C@]2(O)C(=O)CO
inactive: [7] | [2] | [4] | [5] | [6]

CCOC(=O)CCC(=O)OCC
inactive: [2] | [4] | [5] | [6]

CCCc1cc(=O)[nH]c(=S)[nH]1
inactive: [1] | [2] | [3] | [4] | [5] | [6]

O=C(O)Cc1ccccc1Nc1c(Cl)cccc1Cl
inactive: [3] | [8] | [4] | [5] | [6]

CC=Cc1ccc(O)c(OC)c1
inactive: [2] | [8] | [4] | [5] | [6]

COc1ccc(S(=O)(=O)N2C(=O)[C@@](c3ccccc3OC)(N3C[C@H](O)C[C@H]3C(=O)N(C)C)c3cc(Cl)ccc32)c(OC)c1
inactive: [5] | [6]
active: [4] 163 µM
